Our source for the Potency, activity change, negative = inhibition and activity, negative = inhibition values is PubChem BioAssay (NCATS).

For assay [1], the target named is Cytochrome P450 1A2 (Homo sapiens) (UniProt P05177). In words: p450-cyp1a2 (AID 410; calls by dose curve; note: potency is the fitted concentration of half-maximal effect;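 for activity change, negative = inhibition: -100% = full effect of reference inhibitor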). The settings on record: recombinant CYP1A2, luciferin-ME demethylation, luminescence; series mostly up to 25.6 µM. The gist of the method:
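O-Demethylation of luciferin 6' methyl ether by human CYP1A2 is monitored as luciferase luminescence. Substrate sits at Km (100uM); enzyme is 20nM. Values are scaled to 57 uM furafylline as maximal inhibition.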

The target of assay [2] is Glucocorticoid receptor (Homo sapiens) (UniProt P04150). In words: GR-GFP Redistribution (AID 450;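 active = compounds whose dose series gives a full or clear partial fitted curve of increased nuclear translocation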; note: potency is the fitted concentration of half-maximal effect). Conditions: U2OS GR-GFP nuclear translocation, laser cytometry, 2 h.
Glucocorticoid receptor (Homo sapiens), sequence (P04150 whole entry, looked up): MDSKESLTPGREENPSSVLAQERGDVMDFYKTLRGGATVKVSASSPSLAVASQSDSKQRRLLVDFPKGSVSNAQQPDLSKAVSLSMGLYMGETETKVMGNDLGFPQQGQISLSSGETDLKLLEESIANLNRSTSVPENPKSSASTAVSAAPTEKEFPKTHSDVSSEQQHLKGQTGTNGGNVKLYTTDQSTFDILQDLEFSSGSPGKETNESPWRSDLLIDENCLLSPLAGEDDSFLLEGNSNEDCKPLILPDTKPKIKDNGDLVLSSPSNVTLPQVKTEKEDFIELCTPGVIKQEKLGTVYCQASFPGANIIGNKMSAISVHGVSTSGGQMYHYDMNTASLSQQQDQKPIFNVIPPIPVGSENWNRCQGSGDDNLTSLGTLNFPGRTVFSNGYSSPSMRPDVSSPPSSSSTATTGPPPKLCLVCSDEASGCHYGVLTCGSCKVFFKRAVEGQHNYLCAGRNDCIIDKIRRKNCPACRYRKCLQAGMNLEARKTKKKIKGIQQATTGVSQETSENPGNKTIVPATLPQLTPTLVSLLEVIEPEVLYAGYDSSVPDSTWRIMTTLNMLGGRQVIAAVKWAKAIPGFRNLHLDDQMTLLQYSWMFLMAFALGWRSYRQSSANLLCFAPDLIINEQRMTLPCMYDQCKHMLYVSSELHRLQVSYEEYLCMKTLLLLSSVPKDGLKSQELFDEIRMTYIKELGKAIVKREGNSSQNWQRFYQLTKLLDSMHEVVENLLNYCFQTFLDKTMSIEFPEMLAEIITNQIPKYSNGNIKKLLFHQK
Assay [3] in a line: AP1 Signaling Pathway (AID 357). Note: % is set by controls: 0 for no effect and ±100 for the full control effect. Conditions: ME-180 AP-1-bla reporter, EGF-induced, beta-lactamase ratio, 5 h; at 17.2 µM (top of the series) unless noted. The gist of the method: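 Read-out was the 460nm/530nm emission ratio (excitation 405nm) after CCF4 loading for 2.5 hours at room temperature. Cells carried an AP-1-driven beta-lactamase reporter, were stimulated with EC50 EGF plus compound for 5 hours, and AC50 values came from titrations.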

Assay [4] can be described thus: Stat Signaling Pathway (AID 446).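 Note: ME-180 cervical cancer cells given 40 pM IL-6 alongside compound; SIE-controlled beta-lactamase reporter measured as 460/530 nm FRET emission ratio; % is set by controls: 0 for no effect and ±100 for the full control effect.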 Conditions: ME-180 (cervical carcinoma) SIE beta-lactamase reporter, IL-6 stimulated, 5 h; at 17.2 µM (top of the series) unless noted. The gist of the method: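 Compound effects on IL-6-induced STAT reporter activity were measured in ME-180 cells. After overnight culture, cells were co-treated with 40 pM IL-6 for 5 hrs before beta-lactamase substrate loading at room temperature.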

A short description of assay [5]: Cell Viability - BJ (AID 421; calls by dose curve;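 note: potency is the fitted concentration of half-maximal effect; cells exposed to compound for 40 hours at 37 °C before readout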). The settings on record: BJ fibroblast viability, qHTS. In outline:
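Luminescent ATP signal (CellTiter-Glo, 20 min at room temperature) served as the read-out of viable BJ cells after 40 hours of compound treatment. Responses were scaled between DMSO and 100 uM tamoxifen, and AC50 values were obtained by Hill modeling.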

Assay [6] is described as follows: Cell Viability - Jurkat (AID 426;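 active = dose-dependent loss of cell ATP signal giving a full or clear fitted curve, ranked by lower potency value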;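 note: potency is the fitted concentration of half-maximal effect; cells exposed to compound for 40 hours at 37 °C before ATP read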). Conditions: qHTS. In outline:
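Cells of the human T-cell leukemia line Jurkat (E6-1) are seeded at 5000 per well, treated with compound across a concentration range for 40 hours at 37 °C, then lysed with CellTiter-Glo; luminescence reports ATP.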

The nature of assay [7]: Cell Viability - Hek293 (AID 427;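 active = compounds whose dose-response curve shows a full or clear partial loss of cell viability, called from curve shape rather than a numeric limit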;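 note: potency is the fitted concentration of half-maximal effect; cells exposed to compound for 40 hours at 37 °C before reading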). Conditions: qHTS. The gist of the method:
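Luminescent ATP read-out (CellTiter-Glo, 20 min RT) after 40 hr compound exposure at 37 °C in complete medium. Signal normalized to DMSO (basal) and 100 uM tamoxifen (100% inhibition); concentration-response fitted with the standard Hill equation to give AC50.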
Background: qHTS replaces the single test concentration by a dilution series.

Assay [8] is described as follows: Cell Viability - HepG2 (AID 433; calls by dose curve;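 note: potency is the fitted concentration of half-maximal effect; potency for ATP loss meaning cytotoxicity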). Conditions: qHTS. The gist of the method: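 Cytotoxicity is scored as loss of intracellular ATP in HepG2 cells exposed to compounds for 40 h. Concentration-response curves, normalized to DMSO and 100 uM tamoxifen, give AC50 values.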
A short description of assay [9]: Cell Viability - MRC5 (AID 434; calls by dose curve;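 note: potency is the fitted concentration of half-maximal effect; potency reflects cytotoxicity seen as loss of intracellular ATP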). The settings on record: MRC5 lung fibroblast viability, qHTS. The gist of the method: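 Decrease in intracellular ATP, quantified by luciferase light output, reflects compound toxicity toward MRC5 cells exposed for 40 hr in complete culture medium. Concentration-response curves, scaled between DMSO and 100 uM tamoxifen, gave AC50 values.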

Assay [10] is described as follows: Cell Viability - SK-N-SH (AID 435; calls by dose curve;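 note: potency is the fitted concentration of half-maximal effect; compound exposure lasted 40 h at 37 °C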). The settings on record: SK-N-SH neuroblastoma cell viability qHTS. The gist of the method:
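Cells seeded at 1500 per well and incubated 5 hr at 37 °C. Compound added, then 40 hr at 37 °C. CellTiter-Glo added, 20 min at room temperature, luminescence read.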

SMILES strings stand for the structures. Values joined by “and” are separate entries in the source; they are usually repeats but may differ in a detail not shown here. Equal values may be shown once. A number with no mark means an inactive call. Inconclusive results are not listed. Active and inactive are the calls of the source. Unless noted, calls come from the whole dose curve; as a rule, active = well fitted curve in either direction with a large enough effect (not every such curve was filed as active); inconclusive = small, poorly fitted or top-dose-only effect, or another doubt; inactive = flat fitted curve, though single readings scatter. Bounds are passed on as bounds.

Cytochrome P450 1A2 (Homo sapiens), sequence (P05177 whole entry, looked up): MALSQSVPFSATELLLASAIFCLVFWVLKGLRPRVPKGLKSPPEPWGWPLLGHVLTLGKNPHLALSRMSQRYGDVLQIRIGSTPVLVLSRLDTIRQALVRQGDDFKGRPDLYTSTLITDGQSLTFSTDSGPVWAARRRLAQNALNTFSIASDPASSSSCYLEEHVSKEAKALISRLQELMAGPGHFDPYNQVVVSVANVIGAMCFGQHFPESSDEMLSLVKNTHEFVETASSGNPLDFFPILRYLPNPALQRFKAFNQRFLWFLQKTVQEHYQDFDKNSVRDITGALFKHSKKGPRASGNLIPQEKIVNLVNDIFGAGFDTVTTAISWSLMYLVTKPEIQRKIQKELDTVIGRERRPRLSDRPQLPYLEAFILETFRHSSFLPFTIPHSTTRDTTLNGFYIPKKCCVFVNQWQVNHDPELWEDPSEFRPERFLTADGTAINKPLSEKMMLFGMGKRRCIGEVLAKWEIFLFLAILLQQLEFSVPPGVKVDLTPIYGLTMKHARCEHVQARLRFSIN

For the molecule `O=c1oc2c(O)c(O)cc3c(=O)oc4c(O)c(O)cc1c4c23`, the Potency in assay [1] was 15.8 µM (active); in assay [2] it was more than 46 µM.
As for `COc1ccccc1OCC(O)COC(N)=O` (stereo unspecified), the activity change, negative = inhibition in assay [3] was 9.66%. Besides, the activity, negative = inhibition in assay [4] was 6.13%. The Potency in assay [2] was more than 20.6 µM.
As for `CCn1cc(C(=O)O)c(=O)c2cc(F)c(N3CCNCC3)cc21`, the activity change, negative = inhibition in assay [3] was -6.52% and 0.998%. For the same molecule, in [4], the activity, negative = inhibition was 1.48% and 7%. Besides, in [2], the Potency was more than 20.6 µM.
As to `Cc1ccc(S(=O)(=O)N[C@@H](Cc2ccccc2)C(=O)CCl)cc1`, the activity, negative = inhibition in [4] is -65.8% [at 38 µM] (active). Further, the Potency in [2] is more than 46 µM.
With `Nc1nc(F)nc2c1ncn2[C@@H]1O[C@H](CO)[C@@H](O)[C@@H]1O`, the activity change, negative = inhibition in assay [3] is -4.13%. In addition, the activity, negative = inhibition in assay [4] is 7.84%. Moreover, the Potency in assay [2] was more than 20.6 µM.
Regarding `O=C(N[C@H](CO)[C@H](O)c1ccc([N+](=O)[O-])cc1)C(Cl)Cl`, the Potency in assay [5], in assay [6], in assay [7], in assay [8], in assay [9] and in assay [10] was more than 92 µM each time.
Turning to `NS(=O)(=O)c1cc2c(cc1Cl)NC(C(Cl)Cl)NS2(=O)=O` (stereo unspecified), the activity change, negative = inhibition in [3] is 12.3%. For the same molecule, in assay [4], the activity, negative = inhibition was 2.72%.
As to `Nc1[nH]c(=O)ncc1F`, the activity change, negative = inhibition in assay [3] is 0.602%. Also, the activity, negative = inhibition in assay [4] was -4.22%. Also, in assay [2], the Potency is more than 20.6 µM.
Take `CC(C)(Sc1cc(C(C)(C)C)c(O)c(C(C)(C)C)c1)Sc1cc(C(C)(C)C)c(O)c(C(C)(C)C)c1`: the activity change, negative = inhibition in assay [3] was 1.37%. Besides, the activity, negative = inhibition in [4] was 5.26%. For the same molecule, in assay [2], the Potency was more than 20.6 µM.
Taken in the same sequence, the figures for `N[C@@H](C(=O)N[C@@H]1C(=O)N2C(C(=O)O)=C(Cl)CS[C@H]12)c1ccccc1` were 0.208%, 1.22% and more than 20.6 µM.
In the case of `COc1cc2ncnc(Nc3cccc(Cl)c3)c2cc1OC`, the activity change, negative = inhibition in assay [3] is -106% [at 38 µM] (active). Further, the Potency in [2] is more than 46 µM.
For the molecule `Cc1ccnc2c1NC(=O)c1cccnc1N2C1CC1`, the Potency in assay [5], in assay [6], in [7], in assay [8], in assay [9] and in assay [10] was more than 92 µM each time.
For `Clc1ccccc1CN1CCc2sccc2C1`, in assay [3], the activity change, negative = inhibition was -15.6% and -18.3%. In addition, the activity, negative = inhibition in assay [4] was 1.54% and 0.607%.
With `O=C(O)c1cccnc1`, in assay [1], the Potency entry was “inactive”. Besides, in [4], the activity, negative = inhibition is 3.94%.
In the case of `CCC(=O)O[C@]1(C(=O)CCl)[C@@H](C)C[C@H]2[C@@H]3CCC4=CC(=O)C=C[C@]4(C)[C@@]3(F)[C@@H](O)C[C@@]21C`, the activity change, negative = inhibition in assay [3] was 3.85%. The activity, negative = inhibition in assay [4] is -5.77%. For the same molecule, the Potency in assay [2] is < 5.9e-06 µM (active).
Turning to `COc1cc([C@@H]2c3cc4c(cc3[C@H](O)[C@H]3COC(=O)[C@H]23)OCO4)cc(OC)c1OC`, the activity change, negative = inhibition in assay [3] was 20.7%. The activity, negative = inhibition in assay [4] is 6.38%.
With `CC(=O)Oc1ccccc1C(=O)Nc1ncc([N+](=O)[O-])s1`, the Potency in [6] was 30.6 µM (active); in [7] it was 32.6 µM (active); in assay [10], 20.7 µM (active).
`C[C@]12C=CC(=O)C=C1CC[C@@H]1[C@@H]2C(=O)C[C@@]2(C)[C@H]1CC[C@]2(O)C(=O)CO`: the Potency in assay [5], in assay [6], in assay [7], in assay [8], in assay [9] and in [10] was more than 92 µM in each case.
